Results: PubChem BioAssay (EPA / NIEHS)
Where a structure was tested more than once in an assay, its records may differ in their call. The source made the active and inactive calls. The calls were made as follows: active = hit-call score of the fitted dose curve at least 0.9, where 1 is the maximum; inactive = score below 0.9.

Experiment: CCTE_Shafer_MEA_dev_network_spike_duration_std: CCTE's Neural Network Formation Assay for Standard Deviation of Network Spike Duration, Shafer Lab (AID 2284052);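 also: area under curve of spike duration SD across recording days 5 to 12; hits are decreases in network spike duration SD versus DMSO vehicle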
Method in brief: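 Rat cortical cultures, 1.5 x 10^5 cells/well, exposed continuously from plating to DIV 12 with media/compound renewal at DIV 5, 9. Spontaneous activity recorded DIV 5/7/9/12, AxIS adaptive spike detector; AUC across days; negative direction vs DMSO.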

SMILES	outcome	AC50
Cc1cc(=O)[nH]c(=S)[nH]1	inactive	–
CC(C)c1ccc(C(=O)N=C(N)N)cc1S(C)(=O)=O	inactive	–
C[Si]1(C)O[Si](C)(C)O[Si](C)(C)O[Si](C)(C)O1	inactive	–
CCCc1cc(=O)[nH]c(=S)[nH]1	inactive	–
CC(=O)Oc1ccccc1C(=O)O	inactive	10.1 nM (active)
FC(F)(F)C(F)(F)C(F)(F)C(F)(F)C(F)(F)C(F)(F)CCI	inactive	–
OC[C@@H](O)[C@@H](O)[C@H](O)[C@H](O)CO	inactive	–
C=CCc1ccc(O)c(OC)c1	inactive	–
O=c1[nH]cc(F)c(=O)[nH]1	–	2010 nM (active)

Experiment: CCTE_Shafer_MEA_dev_per_network_spike_spike_number_mean: CCTE's Neural Network Formation Assay for Mean Number of Spikes in a Network Spike, Shafer Lab (AID 2284053);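 as to AC50: fitted as decrease in spikes per network spike relative to DMSO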
Method in brief: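 Rat cortical primary cultures on 48-well MEA; compound from day 0, re-dosed with full media change DIV 5, 9. Recorded DIV 5, 7, 9, 12; spikes in 0.05 s window at network-spike peak ÷ total network spikes; AUC; loss vs DMSO.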

SMILES	outcome	AC50
Cc1cc(=O)[nH]c(=S)[nH]1	inactive	–
CC(C)c1ccc(C(=O)N=C(N)N)cc1S(C)(=O)=O	inactive	–
C[Si]1(C)O[Si](C)(C)O[Si](C)(C)O[Si](C)(C)O1	inactive	–
CCCc1cc(=O)[nH]c(=S)[nH]1	inactive	25 µM (active)
CC(=O)Oc1ccccc1C(=O)O	inactive	–
FC(F)(F)C(F)(F)C(F)(F)C(F)(F)C(F)(F)C(F)(F)CCI	inactive	–
OC[C@@H](O)[C@@H](O)[C@H](O)[C@H](O)CO	inactive	–
C=CCc1ccc(O)c(OC)c1	inactive	–
O=c1[nH]cc(F)c(=O)[nH]1	–	0.913 µM (active)
